# Reference: PubChem BioAssay (Tox21)
# Values joined by “and” are separate entries in the source; they are usually repeats but may differ in a detail not shown here. Equal entries are not always repeated. Records with an inconclusive call do not appear. A call without a number means that no potency is given here. The source holds several records for some structures; these can differ, active in one and inactive in another. Active and inactive are the calls of the source. Unless noted, calls follow the shape of the dose curve; as a rule, active = well fitted curve in the direction sought with a large enough effect in the repeat runs; inconclusive = weak or mixed curves; inactive = no such curve, though single readings can be large; an effect the other way counts as inactive or inconclusive.
# Key:
# [1] = target: Acetylcholinesterase (Homo sapiens) (UniProt P22303); experiment: Acetylcholinesterase (AChE) small molecule antagonists: colormetric cell-based qHTS assay (AID 1347395; calls by dose curve; also: nearly all actives have a fitted effect of over 30% in size; also: potency is read from the fitted curve at half-maximal effect)
# Acetylcholinesterase (Homo sapiens), sequence (P22303 whole entry, looked up): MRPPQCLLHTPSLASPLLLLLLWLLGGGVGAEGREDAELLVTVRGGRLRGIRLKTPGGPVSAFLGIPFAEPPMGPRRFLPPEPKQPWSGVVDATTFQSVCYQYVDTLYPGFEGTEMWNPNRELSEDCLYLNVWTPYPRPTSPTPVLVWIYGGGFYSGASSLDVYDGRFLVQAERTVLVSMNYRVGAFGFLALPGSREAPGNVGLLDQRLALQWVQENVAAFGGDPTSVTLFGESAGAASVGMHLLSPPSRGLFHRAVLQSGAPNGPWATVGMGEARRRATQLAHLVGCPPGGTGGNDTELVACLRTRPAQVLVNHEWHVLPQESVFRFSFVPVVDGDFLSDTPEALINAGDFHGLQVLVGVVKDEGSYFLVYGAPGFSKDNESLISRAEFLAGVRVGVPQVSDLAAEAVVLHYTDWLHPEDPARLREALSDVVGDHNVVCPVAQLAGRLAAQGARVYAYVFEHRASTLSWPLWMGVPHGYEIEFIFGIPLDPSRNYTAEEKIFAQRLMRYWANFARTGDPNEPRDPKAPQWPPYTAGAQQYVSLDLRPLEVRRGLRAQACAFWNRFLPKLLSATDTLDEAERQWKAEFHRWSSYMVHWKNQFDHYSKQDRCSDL
# Procedure, shortened: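 Neuroblastoma line SH-SY5Y supplied the enzyme; cells were preincubated with compound for 30 min at 37 C and 5% CO2. Acetylthiocholine with DTNB was then added for 90 min at 37 C, and thiocholine was measured by colour.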
# [2] = target: Acetylcholinesterase (Homo sapiens) (UniProt P22303); experiment: Acetylcholinesterase (AChE) small molecule antagonists: enzyme-based qHTS assay (AID 1347397; calls by dose curve; also: nearly all actives have a fitted effect of over 55% in size); settings: Potency: AChE enzyme activity inhibition
# Procedure, shortened: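 Recombinant human AChE (50 mU/mL) preincubated with compound 30 min at room temperature; acetylthiocholine plus DTNB then added, and thiocholine formation read colorimetrically after 10 min at room temperature. DMSO served as vehicle control.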
# [3] = target: Acetylcholinesterase (Homo sapiens) (UniProt P22303); experiment: Acetylcholinesterase (AChE) small molecule antagonists: fluorescence cell-based qHTS assay (AID 1347398; calls by dose curve; also: nearly all actives have a fitted effect of over 50% in size); settings: Potency: AChE activity
# Procedure, shortened: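 SH-SY5Y cells (2000/well), attached overnight, incubated with compound 30 min at 37 C. Acetylthiocholine plus Thiolite Green then added for 40 min at room temperature. Thiocholine fluorescence (Ex/Em 490/520 nm) reports cellular AChE activity.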
# [4] = target: Acetylcholinesterase (Homo sapiens) (UniProt P22303); experiment: Acetylcholinesterase (AChE) small molecule antagonists: enzyme-based qHTS assay with human liver microsomes (AID 1347399; calls by dose curve; also: nearly all actives have a fitted effect of over 60% in size); settings: Potency: qHTS inhibition
# Procedure, shortened: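 Recombinant human AChE (50 mU/mL in the enzyme mix) and human liver microsomes (0.25 mg/mL final) were preincubated with compound and NADPH (0.25 mg/mL final) for 30 min at 37 C. Acetylthiocholine/DTNB was then added; thiocholine was read colorimetrically after 10 min at room temperature.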
# [5] = target: Cytochrome P450 2D6 (Homo sapiens) (UniProt P10635); experiment: Cytochrome P450 Family 2 Subfamily D Member 6 (CYP2D6) small molecule antagonists: luciferase reporter qHTS assay (AID 1671196); also: nearly all actives have a fitted effect of over 50% in size; also: potency is read from the fitted curve at half-maximal effect
# Cytochrome P450 2D6 (Homo sapiens), sequence (P10635 whole entry, looked up): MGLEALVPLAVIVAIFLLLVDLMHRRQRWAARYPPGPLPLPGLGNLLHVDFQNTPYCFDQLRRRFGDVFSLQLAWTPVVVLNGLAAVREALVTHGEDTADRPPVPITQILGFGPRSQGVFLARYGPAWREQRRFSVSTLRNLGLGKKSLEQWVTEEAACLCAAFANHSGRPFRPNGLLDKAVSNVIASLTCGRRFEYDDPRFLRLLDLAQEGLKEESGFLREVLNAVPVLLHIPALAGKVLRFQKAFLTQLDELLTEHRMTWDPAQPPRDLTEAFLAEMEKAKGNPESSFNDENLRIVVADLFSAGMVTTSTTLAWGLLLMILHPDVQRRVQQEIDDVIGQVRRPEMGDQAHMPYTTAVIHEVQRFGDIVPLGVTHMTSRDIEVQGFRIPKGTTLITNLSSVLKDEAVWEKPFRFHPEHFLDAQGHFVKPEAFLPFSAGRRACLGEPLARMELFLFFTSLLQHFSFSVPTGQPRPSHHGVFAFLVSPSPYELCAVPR
# Procedure, shortened: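 P450-Glo format: CYP2D6 converts a proluciferin substrate to luciferin in an NADPH-driven reaction lasting 1 h at room temperature. Light output, proportional to CYP2D6 activity, reflects interference by test chemicals.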
# [6] = target: Cytochrome P450 2C9 (Homo sapiens) (UniProt P11712); experiment: Cytochrome P450 Family 2 Subfamily C Member 9 (CYP2C9) small molecule antagonists: luciferase reporter qHTS assay (AID 1671198); also: nearly all actives have a fitted effect of over 50% in size; also: potency is read from the fitted curve at half-maximal effect
# Cytochrome P450 2C9 (Homo sapiens), sequence (P11712 whole entry, looked up): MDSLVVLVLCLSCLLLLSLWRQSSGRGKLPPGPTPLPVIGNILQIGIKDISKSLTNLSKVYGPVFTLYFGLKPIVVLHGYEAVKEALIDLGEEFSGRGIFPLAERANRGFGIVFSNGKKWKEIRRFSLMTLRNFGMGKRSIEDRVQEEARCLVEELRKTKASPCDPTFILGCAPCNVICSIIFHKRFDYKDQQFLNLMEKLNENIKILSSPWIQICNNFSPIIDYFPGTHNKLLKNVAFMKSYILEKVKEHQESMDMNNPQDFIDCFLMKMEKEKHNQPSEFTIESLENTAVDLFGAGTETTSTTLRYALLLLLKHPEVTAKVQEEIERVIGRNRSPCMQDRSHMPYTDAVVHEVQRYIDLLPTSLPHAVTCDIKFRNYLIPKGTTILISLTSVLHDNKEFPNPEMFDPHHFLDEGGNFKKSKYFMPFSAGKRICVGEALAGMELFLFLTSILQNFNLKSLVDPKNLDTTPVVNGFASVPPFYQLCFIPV
# Procedure, shortened: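 P450-Glo proluciferin substrate with CYP2C9 enzyme; 10 min RT preincubation, then NADPH regeneration 1 h at 37C; luciferin detection reagent 20 min RT, luminescence in relative luminescence units.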
# [7] = target: Cytochrome P450 1A2 (Homo sapiens) (UniProt P05177); experiment: Cytochrome P450 Family 1 Subfamily A Member 2 (CYP1A2) small molecule antagonists: luciferase reporter qHTS assay (AID 1671199); also: nearly all actives have a fitted effect of over 50% in size; also: potency is read from the fitted curve at half-maximal effect
# Cytochrome P450 1A2 (Homo sapiens), sequence (P05177 whole entry, looked up): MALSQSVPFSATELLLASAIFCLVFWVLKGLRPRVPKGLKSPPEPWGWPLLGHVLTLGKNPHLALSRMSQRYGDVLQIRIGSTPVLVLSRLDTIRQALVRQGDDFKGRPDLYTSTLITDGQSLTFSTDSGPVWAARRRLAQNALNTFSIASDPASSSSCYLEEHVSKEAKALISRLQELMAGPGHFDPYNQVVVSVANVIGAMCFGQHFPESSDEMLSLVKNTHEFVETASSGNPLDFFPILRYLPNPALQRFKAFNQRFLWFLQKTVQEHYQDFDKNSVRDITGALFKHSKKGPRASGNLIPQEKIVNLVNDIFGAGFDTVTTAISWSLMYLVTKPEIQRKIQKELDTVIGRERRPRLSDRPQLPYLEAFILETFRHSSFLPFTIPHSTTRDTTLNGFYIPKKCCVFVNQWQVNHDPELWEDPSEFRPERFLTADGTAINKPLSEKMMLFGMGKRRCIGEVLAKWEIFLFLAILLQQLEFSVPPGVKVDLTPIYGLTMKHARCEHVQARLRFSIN
# Procedure, shortened: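 Inhibition of CYP1A2 conversion of proluciferin to luciferin, detected by luminescence. Reaction run 1 h at room temperature with NADPH regeneration after brief compound preincubation.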
# [8] = target: Voltage-gated inwardly rectifying potassium channel KCNH2 (Homo sapiens) (UniProt Q12809); experiment: Human Ether-a-go-go-Related Gene (hERG) channel small molecule antagonists: fluorescence cell-based qHTS assay (AID 1671200); also: nearly all actives have a fitted effect of over 50% in size; also: potency is read from the fitted curve at half-maximal effect
# Voltage-gated inwardly rectifying potassium channel KCNH2 (Homo sapiens), sequence (Q12809 whole entry, looked up): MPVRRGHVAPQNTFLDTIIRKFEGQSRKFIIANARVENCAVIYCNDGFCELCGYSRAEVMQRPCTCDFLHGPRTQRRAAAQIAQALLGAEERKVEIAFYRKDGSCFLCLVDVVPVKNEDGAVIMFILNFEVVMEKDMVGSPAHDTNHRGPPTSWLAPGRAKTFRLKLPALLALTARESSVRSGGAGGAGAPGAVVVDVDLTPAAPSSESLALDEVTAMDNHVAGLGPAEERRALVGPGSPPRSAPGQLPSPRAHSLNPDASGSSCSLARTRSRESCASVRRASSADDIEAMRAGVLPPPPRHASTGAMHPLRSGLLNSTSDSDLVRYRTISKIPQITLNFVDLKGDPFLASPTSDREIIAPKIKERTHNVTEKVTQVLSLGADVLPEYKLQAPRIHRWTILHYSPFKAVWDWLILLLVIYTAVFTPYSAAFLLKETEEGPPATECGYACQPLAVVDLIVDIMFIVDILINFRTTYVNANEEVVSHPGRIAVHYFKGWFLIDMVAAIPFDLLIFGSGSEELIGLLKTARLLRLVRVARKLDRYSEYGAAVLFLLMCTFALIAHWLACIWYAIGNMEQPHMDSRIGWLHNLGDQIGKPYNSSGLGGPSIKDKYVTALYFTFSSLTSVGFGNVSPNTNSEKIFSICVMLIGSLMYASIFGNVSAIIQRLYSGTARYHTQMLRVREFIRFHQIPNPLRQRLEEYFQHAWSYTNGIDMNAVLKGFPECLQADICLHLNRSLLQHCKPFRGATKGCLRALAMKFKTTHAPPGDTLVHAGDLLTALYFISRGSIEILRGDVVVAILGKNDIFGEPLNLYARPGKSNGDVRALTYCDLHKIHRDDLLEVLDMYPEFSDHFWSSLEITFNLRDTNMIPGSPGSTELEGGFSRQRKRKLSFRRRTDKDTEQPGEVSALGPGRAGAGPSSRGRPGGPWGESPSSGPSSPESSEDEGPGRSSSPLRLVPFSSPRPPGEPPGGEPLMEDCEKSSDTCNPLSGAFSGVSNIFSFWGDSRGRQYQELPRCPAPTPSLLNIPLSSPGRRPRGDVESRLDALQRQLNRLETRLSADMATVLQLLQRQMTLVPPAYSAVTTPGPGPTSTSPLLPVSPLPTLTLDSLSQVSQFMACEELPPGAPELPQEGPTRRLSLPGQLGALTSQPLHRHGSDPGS
# Procedure, shortened: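 Measured: Tl+ flux via fluorescence (480/540 nm) in hERG-expressing U2OS cells after 1 h dye loading at room temperature.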
# [9] = target: Cytochrome P450 3A4 (Homo sapiens) (UniProt P08684); experiment: Cytochrome P450 Family 3 Subfamily A Member 4 (CYP3A4) small molecule antagonists: luciferase reporter qHTS assay (AID 1671201); also: nearly all actives have a fitted effect of over 50% in size; also: potency is read from the fitted curve at half-maximal effect
# Cytochrome P450 3A4 (Homo sapiens), sequence (P08684 whole entry, looked up): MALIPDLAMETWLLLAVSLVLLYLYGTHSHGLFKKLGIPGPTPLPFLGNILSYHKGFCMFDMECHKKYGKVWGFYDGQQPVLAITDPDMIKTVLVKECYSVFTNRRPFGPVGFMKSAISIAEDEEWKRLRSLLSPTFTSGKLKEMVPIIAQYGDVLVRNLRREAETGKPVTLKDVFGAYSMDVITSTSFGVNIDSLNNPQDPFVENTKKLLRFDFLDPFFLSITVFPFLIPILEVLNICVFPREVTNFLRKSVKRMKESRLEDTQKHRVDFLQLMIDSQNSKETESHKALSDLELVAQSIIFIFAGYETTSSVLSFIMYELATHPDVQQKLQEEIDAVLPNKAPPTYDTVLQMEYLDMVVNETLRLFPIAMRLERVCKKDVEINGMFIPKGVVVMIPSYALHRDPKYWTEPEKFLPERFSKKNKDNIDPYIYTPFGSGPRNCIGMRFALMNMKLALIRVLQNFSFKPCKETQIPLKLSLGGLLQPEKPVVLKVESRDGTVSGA
# Procedure, shortened: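 Setup: enzyme-substrate mix, compound pin transfer, 10 min RT. Reaction: NADPH regeneration solution, 1 h RT. Readout: detection reagent stops turnover, luminescence measured after 20 min, expressed in relative luminescence units.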
# [10] = target: Cytochrome P450 2C19 (Homo sapiens) (UniProt P33261); experiment: Cytochrome P450 Family 2 Subfamily C Member 19 (CYP2C19) small molecule antagonists: luciferase reporter qHTS assay (AID 1671197); also: nearly all actives have a fitted effect of over 65% in size; also: potency is read from the fitted curve at half-maximal effect
# Cytochrome P450 2C19 (Homo sapiens), sequence (P33261 whole entry, looked up): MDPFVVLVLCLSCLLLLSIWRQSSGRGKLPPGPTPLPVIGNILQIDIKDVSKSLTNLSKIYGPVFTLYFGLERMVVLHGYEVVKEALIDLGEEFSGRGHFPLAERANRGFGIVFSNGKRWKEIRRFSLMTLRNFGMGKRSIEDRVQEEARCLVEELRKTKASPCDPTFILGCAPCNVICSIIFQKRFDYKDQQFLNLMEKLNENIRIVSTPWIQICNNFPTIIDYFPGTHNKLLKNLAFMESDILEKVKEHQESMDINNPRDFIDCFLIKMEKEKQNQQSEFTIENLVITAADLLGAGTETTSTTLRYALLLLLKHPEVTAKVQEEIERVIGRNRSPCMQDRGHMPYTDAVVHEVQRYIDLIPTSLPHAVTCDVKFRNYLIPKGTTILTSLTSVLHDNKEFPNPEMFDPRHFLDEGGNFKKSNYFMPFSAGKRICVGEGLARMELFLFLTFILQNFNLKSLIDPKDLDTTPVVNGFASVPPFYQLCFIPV
# Procedure, shortened: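 CYP2C19 P450-Glo, 1536-well qHTS. Cpd + enzyme/proluciferin substrate 10 min RT; + NADPH regen, 37C 1 h; stop with luciferin detection reagent, 20 min RT, luminescence (RLU). Pos ctrl ketoconazole.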
Compound,Potency [1],Potency [2],Potency [3],Potency [4],Potency [5],Potency [6],Potency [7],Potency [8],Potency [9],Potency [10]
CCOc1cc(Oc2ccc(C(F)(F)F)cc2Cl)ccc1[N+](=O)[O-],inactive,inactive,inactive,inactive,2.27 µM (active) and 5.64 µM (active),4.53 µM (active) and 6.33 µM (active),20 µM (active),inactive,inactive,
CCC(C)c1cc([N+](=O)[O-])cc([N+](=O)[O-])c1O (configuration not stated),inactive,inactive,inactive,inactive,inactive,inactive,inactive and 63.3 µM (active),inactive,inactive,
C#CCOS(=O)OC1CCCCC1Oc1ccc(C(C)(C)C)cc1 (configuration not stated),inactive,inactive,inactive,inactive,22.5 µM (active) and 22.4 µM (active),503 nM (active) and 502 nM (active),8.95 µM (active) and 8.94 µM (active),,1.59 µM (active) and 2.83 µM (active),895 nM (active) and 710 nM (active)
Nc1c(Cl)cc([N+](=O)[O-])cc1Cl,inactive,inactive,inactive,inactive,35.8 µM (active) and inactive,inactive,1.79 µM (active) and 2.52 µM (active),inactive,inactive,40.2 µM (active) and 56.4 µM (active)
CC(C)Oc1cc(-n2nc(C(C)(C)C)oc2=O)c(Cl)cc1Cl,inactive,inactive,inactive,inactive,inactive,27.9 µM (active) and 25.2 µM (active),1.4 µM (active) and 2.83 µM (active),,inactive,7 µM (active) and 3.99 µM (active)
NNC(=S)NN,inactive,inactive,inactive,inactive,65 µM (active),65 µM (active),41 µM (active) and 31.7 µM (active),inactive,,32.6 µM (active) and 39.9 µM (active)
O=C(Nc1ccc(Br)cc1)c1cc(Br)cc(Br)c1O,inactive,inactive,inactive,inactive,79.6 µM (active) and inactive,35.5 µM (active) and 17.8 µM (active) and 15.5 µM (active),2.82 µM (active) and 35.6 µM (active) and 17.4 µM (active),inactive,,inactive
CCN(CC)N=O,inactive,inactive,inactive,inactive,inactive,inactive,inactive,,inactive,22.6 µM (active)
CCN(CC)C(=O)SCc1ccc(Cl)cc1,inactive,inactive,inactive,inactive,inactive,32.7 µM (active) and 25.2 µM (active),13 µM (active) and 15.9 µM (active),,inactive,581 nM (active) and 564 nM (active)
Cc1ccccc1[N+](=O)[O-],inactive,inactive,inactive,inactive,inactive,inactive,inactive,,inactive,inactive
COC(=O)c1sccc1S(=O)(=O)NC(=O)Nc1nc(C)nc(OC)n1,inactive,inactive,inactive,inactive,inactive,inactive,inactive,inactive,inactive,81.3 µM (active)
Oc1c(Cl)c(Cl)c(Cl)c(Cl)c1Cl,inactive,inactive,inactive,inactive,inactive and 796 nM (active),,62 µM (active) and 35.5 µM (active) and 79.6 µM (active),,inactive,34.9 µM (active) and 15.9 µM (active) and inactive
CC(C)(C)c1ccccc1O,inactive,inactive,inactive,inactive,inactive,inactive,,inactive,inactive,inactive
Nc1ccc(Cl)c(Cl)c1,inactive,inactive,inactive,inactive,inactive,36.4 µM (active) and 35.6 µM (active),40.9 µM (active) and 35.6 µM (active),,32.5 µM (active),inactive
CCOc1cc(C=O)ccc1O,inactive,inactive,inactive,inactive,inactive,inactive,40 µM (active) and 39.9 µM (active),inactive,inactive,inactive
CCCCCc1cc(O)cc(O)c1,inactive,inactive,inactive,inactive,10.1 µM (active) and 31.7 µM (active),11.3 µM (active) and 31.7 µM (active),17.9 µM (active) and 35.6 µM (active),,5.05 µM (active) and 22.4 µM (active),3.57 µM (active) and 6.33 µM (active)
Cc1c(COC(=O)[C@@H]2[C@H](/C=C(\Cl)C(F)(F)F)C2(C)C)cccc1-c1ccccc1,inactive,inactive,inactive,inactive,inactive,19.6 µM (active) and 11.2 µM (active),inactive,,inactive,7.79 µM (active) and 8.91 µM (active)

Compound,Potency [1],Potency [2],Potency [3],Potency [4],Potency [5],Potency [6],Potency [7],Potency [8],Potency [9],Potency [10]
Oc1ccc(-c2ccccc2)cc1,inactive,inactive,inactive,inactive,31.3 µM (active),39.4 µM (active),11.1 µM (active) and 11.2 µM (active),inactive,inactive,35.1 µM (active) and 35.6 µM (active)
Nc1ccncc1,inactive,inactive,inactive,inactive,inactive,,,inactive,inactive,inactive
O=P(O)(O)CCCl,40.7 µM (active) and 39.8 µM (active),inactive,inactive,inactive,inactive,inactive,inactive,inactive,inactive,inactive
CC1(C)C(C=C(Cl)Cl)C1C(=O)OC(C#N)c1cccc(Oc2ccccc2)c1 (configuration not stated),inactive,inactive,inactive,inactive,inactive,5.64 µM (active) and 12.3 µM (active),inactive,inactive,inactive,17.8 µM (active) and 24.5 µM (active)
CCC(C)(c1ccc(O)cc1)c1ccc(O)cc1,inactive,inactive,inactive,inactive,inactive,28.2 µM (active) and 22.4 µM (active),inactive,inactive,10 µM (active) and 15.9 µM (active),
Cc1cc(Cl)ccc1OCCCC(=O)O,inactive,inactive,inactive,inactive,inactive,,inactive,inactive,inactive,82.8 µM (active) and inactive
Nn1cnnc1,inactive,inactive,inactive,inactive,inactive,34.4 µM (active),,,inactive,19.3 µM (active) and 71 µM (active)
O=Cc1ccco1,inactive,inactive,inactive,inactive,inactive,inactive,inactive,,inactive,
CCCCN(CC)c1c([N+](=O)[O-])cc(C(F)(F)F)cc1[N+](=O)[O-],inactive,inactive,inactive,inactive,inactive,31.7 µM (active),22.4 µM (active),,inactive,
COP(=S)(OC)Oc1cc(Cl)c(Cl)cc1Cl,inactive,inactive,inactive,inactive,inactive,9.95 µM (active) and 7.76 µM (active),15.8 µM (active) and 11 µM (active),inactive,,19.9 µM (active) and 7.76 µM (active)
CC(C)=CC1C(C(=O)OCc2coc(Cc3ccccc3)c2)C1(C)C (configuration not stated),inactive,inactive,inactive,inactive,inactive,7.98 µM (active) and 3.55 µM (active),28.2 µM (active),inactive,,
CCC(=O)O[C@H]1CC[C@H]2[C@@H]3CCC4=CC(=O)CC[C@]4(C)[C@H]3CC[C@]12C,inactive,inactive,inactive,inactive,inactive,25.2 µM (active) and 30.9 µM (active),inactive,34.7 µM (active),inactive,
C[C@]12CCC(=O)C(O)=C1CC[C@@H]1[C@@H]2CC[C@]2(C)C(=O)CC[C@@H]12,inactive,inactive,inactive,inactive,31.7 µM (active),,inactive,inactive,,20 µM (active)
C=CC(=O)OCCO,inactive,inactive,inactive,inactive,inactive,inactive,,inactive,inactive,inactive
O=[N+]([O-])c1ccc(O)c([N+](=O)[O-])c1,inactive,inactive,inactive,inactive,inactive,63.5 µM (active) and 39.9 µM (active),inactive,inactive,inactive,
CCCCCCCCCCCOC(=O)c1ccccc1C(=O)OCCCCCCCCCCC,inactive,inactive,inactive,inactive,inactive,inactive,inactive,inactive,inactive,inactive
